Results on 5 molecules are retold here after PubChem BioAssay AID593 (National Center for Advancing Translational Sciences (NCATS), 2007).

Hit rate of the full screen: of about 59,000 compounds, about 540 (0.92%) were called active. Inconclusive results (about 33%) are left out. Rule as the data show it: active = max fluorescein-equivalent concentration above about 10 nM; inconclusive = between about 1.1 nM and that limit; inactive = weaker than that. Shown is part of a subset that was picked to be rich in actives.

The assay is described as follows: qHTS Assay for Spectroscopic Profiling in Fluorescein Spectral Region. Conditions: Compound autofluorescence, 480/540 nm; max fluorescein-equivalent concentration: hits give high values; outcome: fluorescein-equivalent. The text has this:
NIH Molecular Libraries Screening Centers Network [MLSCN]
NIH Chemical Genomics Center [NCGC]
Occasionally, the artifactual effect may originate from the compound's own spectral or other biophysical properties which generally tend to track its assay concentration. Pre-screening/profiling the library with respect to the compounds' spectral properties should help one exclude false positives early on. While the most informative fluorescent profiling data set is obtained by performing a full excitation and emission scan of each well by using a monochromator-based plate reader, such an approach is practical only on a very limited scale as scanning each well requires long time. An alternative approach, applied here, is to perform plate reader scans using selected excitation and emission wavelength pairs to generate a multidimensional relational database that correlates compound concentration and the respective relative fluorescence intensity at a given wavelength set. A standard curve of fluorescein present on each plate as six-point concentration series, was used to compute a normalized fluorescence response, termed dye-equivalent concentration, for each compound at each concentration.
NCGC Assay Protocol Summary:
100 mM Tris buffer, pH 8.0
The wells in columns 1 through 4 of a Kalypsys polypropylene 1536-well compound plate were filled with standard solutions of fluorophore corresponding to the spectral region of interest. Solutions of Fluorescein were placed in the following wells: Q1, R1: 3 mM, Q2, R2: 300 uM, Q3, R3: 30 uM, Q4, R4: zero (DMSO), S1, T1: 3 uM, S2, T2: 900 nM, S3, T3: 300 nM, S4, T4: zero (DMSO).
Six uL of buffer were dispensed to 1536-well Greiner black plates. Compounds and dye standards (23 nL) were transferred via Kalypsys PinTool. The plates were incubated for 15 min at room temperature, and then read on ViewLux (Perkin-Elmer) High-throughput CCD imager using 480 nm and 540 nm excitation and emission filter set.
Keywords: NIH Roadmap, MLSCN, MLI, MLSMR, qHTS, NCGC, Fluorescein, Fluorescent Profiling.
(In general: Quantitative high-throughput screening tests each substance at several concentrations.)
For `CN1C2C=C(N(C(=O)c3ccc(Cl)cc3)c3ccccc3)CC1CC2` (stereo not given), the max fluorescein-equivalent concentration was 10 nM (active).

Consider `CCN1C[C@@]2(COC)CC[C@H](OC)[C@]34[C@@H]1[C@]1(OCO[C@@]15C[C@@H](OC)C1C[C@H]3[C@H]5[C@@H]1OC)[C@H](O)[C@@H]24`, for which the max fluorescein-equivalent concentration result was “inactive”.

In the case of `COc1ccc(-c2nc(CS(=O)CC(=O)N3CCC4(CC3)OCCO4)c(C)o2)cc1` (stereo not given), the max fluorescein-equivalent concentration result was “inactive”.

On to `CCC(=NCc1ccco1)c1c(O)n(Cc2ccccc2)c(=O)[nH]c1=O`, for which the max fluorescein-equivalent concentration result is “inactive”.

Regarding `CC(C)CCC1(CCN)C(=O)NC(=O)NC1=O`, the max fluorescein-equivalent concentration result was “inactive”.
